Compound activity: PubChem, several laboratories
Hits are enriched below; roughly 2.9% of the tested compounds scored in any of these assays.
proKLK7 act = proKLK7 zymogen activators, primary screen, biochemical, fluorescence intensity | 370,000 compounds, 0.9% hits | activation, % at 7 µM | purified proKLK7, EDANS-DABCYL substrate fluorescence; 100% is mature enzyme control, 0% vehicle;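 active = activation above the mean of all tested compounds plus 3 SD, computed per campaign excluding outliers beyond control limits, cut at about 13% in these data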
Target sequence (P49862 whole entry, looked up): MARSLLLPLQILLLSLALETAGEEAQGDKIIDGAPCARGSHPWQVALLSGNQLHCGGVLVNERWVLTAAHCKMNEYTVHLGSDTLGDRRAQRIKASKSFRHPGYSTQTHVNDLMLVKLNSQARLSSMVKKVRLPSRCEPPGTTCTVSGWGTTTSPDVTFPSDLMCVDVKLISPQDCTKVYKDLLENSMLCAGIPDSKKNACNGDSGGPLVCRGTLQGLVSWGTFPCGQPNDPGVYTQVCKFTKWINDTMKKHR
SMARCA2 act = SMARCA2 (BRM) function activators, primary screen, cell-based, luminescence, high throughput. MG213 cells, MMTV-luciferase reporter, dexamethasone, overnight. 370,000 compounds, 1% hits. activation, % at 9.1 µM; in the data active = activation above about 7.8%;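 note: 0% = vehicle wells and 100% = reference activator wells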
FAS-TE inh = FAS thioesterase domain inhibitors, primary screen, biochemical, fluorescence intensity, uHTS | Fatty acid synthase (Homo sapiens), P49327 | recombinant FAS-TE, OMFH fluorogenic substrate, fluorescence endpoint | inhibition, % at 15 µM | 360,000 compounds, 0.67% hits | AID 602261, 2012;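 active = compounds whose normalised, plate-corrected inhibition of enzyme fluorescence in the single-dose primary screen is 50% or more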;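 note: 0% = DMSO with enzyme and 100% = substrate without enzyme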
FXN GAA850 act = FXN promoter activators, primary screen, cell-based, luciferase luminescence, HEK293 lucGAA850. HEK293 lucGAA850 FXN promoter luciferase reporter, 24 h; percent of 10 µM SAHA response. activation, % at 6 µM. 360,000 compounds, 0.56% hits. AID 540364, 2011;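 active = activation above the average of all compounds screened plus 3 SD, cutoff fixed separately per campaign, cut at about 7.5% in these data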;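 note: 0% = DMSO wells and 100% = 10 µM SAHA wells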
GAA30 FXN cntr = GAA30 FXN promoter activators, confirmation, counter-screen for GAA850 frataxin promoter activator project, cell-based, luminescence, HEK293, lucGAA30, triplicate; 1,900 compounds, 66% hits; shares compounds with FXN GAA850 act; HEK293 lucGAA30 FXN promoter luciferase, 24 h; DMSO = 0%, 5 µM ipriflavone = 100%; activation, % at 6 µM; AID 588350, 2011;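 active = mean activation above the mean of solvent-only control wells plus 3 SD, cut at about 22% in these data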;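 note: counterscreen of GAA850 promoter hits where activity marks nonselective or luminescence artifacts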
GAA850 confirm = FXN GAA850 promoter activators in reporter cells, confirmation, cell-based, luminescence, HEK293 lucGAA850, triplicate; shares compounds with FXN GAA850 act; HEK293 lucGAA850 FXN promoter luciferase reporter, 24 h; 100% = activation by SAHA; activation, % at 6 µM; 1,900 compounds, 86% hits;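 active = mean activation above a set limit taken from the primary screen, cut at about 8% in these data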;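 note: 0% = DMSO wells and 100% = 10 µM SAHA wells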
* marks the source's active call; other numbers are inactive results; x = not tested or not shown.

SMILES | proKLK7 act | SMARCA2 act | FAS-TE inh | FXN GAA850 act | GAA30 FXN cntr | GAA850 confirm
O=C(CCS(=O)(=O)c1ccccc1)N(CCCN1CCOCC1)c1nc2ccc(F)cc2s1 | 0.2 | 1.9 | 2.9 | 14.6* | 105.2* | 65.8*
CCCn1nnnc1NC(=O)c1cc(Br)ccc1OC | 0.3 | 0.7 | -2.7 | 2.9 | x | x
CN(C)S(=O)(=O)c1ccc(S(=O)(=O)Nc2ccc3c(c2)oc2ccccc23)cc1 | -0.2 | -1.2 | 38.6 | 1.4 | x | x
Nc1nc(-c2ccccc2)cc(-c2ccccc2O)n1 | 0.7 | 0.5 | 18.6 | 9.3* | 53.5* | 47.6*
O=C(Nc1ccc(Cl)c(-c2nc3ccccc3[nH]2)c1)c1ccc2c(c1)OCO2 | -0.1 | 1.6 | 12.6 | 0.9 | x | x
Cc1ccc(N(CC(=O)Nc2ccc(-c3nc4ccc(C)cc4s3)cc2)S(C)(=O)=O)cc1 | 4.9 | 6.5 | -1.1 | -0.6 | x | x
Cc1ccccc1-c1nnc(-c2cccs2)o1 | -0.2 | 1.3 | 4.1 | 8.0* | 105.7* | 30.1*
c1ccc2sc(-c3ccc4c(c3)OCO4)nc2c1 | x | x | 18.3 | -0.6 | x | x
COCc1nc2oc3ccc(C)cc3c(=O)c2cc1C(=O)OC | 0.9 | 2.6 | 1.0 | 7.9* | 119.2* | 47.3*
COc1cccc(OCCOc2c(OC)cccc2OC)c1 | 0.3 | 0.9 | -7.5 | -0.1 | x | x
CSc1nc(Oc2ccc3ccccc3c2)c2ccccc2n1 | 0.0 | -0.8 | 25.5 | 0.9 | x | x
COC(=O)CNC(=O)C(C)NC(=O)CNC(=O)OCc1ccccc1 (stereo unspecified) | -1.0 | -0.2 | -8.9 | -1.8 | x | x
CC(C)CCc1noc(CN(C)CC2CCN(Cc3ccccc3)CC2)n1 | 0.1 | -1.2 | -3.6 | 1.4 | x | x
Cc1ccc2nc(-c3ccc(O)c(O)c3)cn2c1 | -3.4 | 1.1 | -3.4 | 10.5* | 122.5* | 49.5*
Cc1onc(-c2ccccc2Cl)c1C(=O)Nc1cccc(-c2nc3ncccn3c2C)c1 | -1.2 | 1.5 | -4.7 | -0.8 | x | x
O=C(NC1=NN(c2ccccc2)CC1)Nc1ccccc1F | 0.7 | 3.1 | -1.8 | 8.5* | 45.5* | 18.2*
CC1CC(C)CN(C(=O)c2cc3cc(Br)cc(Br)c3o2)C1 (stereo unspecified) | 0.1 | -2.3 | 19.8 | 10.1* | 61.9* | 26.5*
COc1cccc(NC(=O)C2C3C=CC4(O3)C2C(=O)N(CCCN2CCCC(C)C2)C4C(=O)NC2CCCCC2C)c1 (stereo unspecified) | 0.5 | 3.4 | -1.7 | 2.4 | x | x
O=C(c1ccccc1)c1cc2cc(Cl)ccc2[nH]1 | -0.8 | 3.5 | 1.6 | 8.3* | 86.8* | 35.4*
CCCCOc1ccc(C2=NNC(=O)CC2)cc1 | 0.6 | 3.3 | -6.9 | 10.4* | 42.3* | 14.8*
COC(=O)CN1C(c2cccc(Cl)c2)=Nc2ccc(Cl)cc2C1c1ccccc1 (stereo unspecified) | 1.1 | -4.1 | 33.5 | 8.5* | 38.6* | 14.6*
O=C(Nc1ccc(Br)cn1)c1cccc(-c2cc3ccccc3oc2=O)c1 | -3.0 | 3.4 | -3.8 | 9.4* | 117.8* | 32.9*
CCc1cc(C(=O)OC)c(NC(=O)CN2CCN(C(=O)c3ccco3)CC2)s1 | -0.7 | -0.3 | 9.1 | 0.5 | x | x
COc1cc(CNc2ccc3[nH]c(=O)[nH]c3c2)ccc1OCc1ccccc1C | -1.8 | 1.3 | 5.7 | 2.3 | x | x
O=C(NCCCn1ccnc1)c1cc2cc([N+](=O)[O-])ccc2oc1=O | 0.1 | -4.2 | 3.9 | 11.9* | 10.8 | 7.4
SMILES | proKLK7 act | SMARCA2 act | FAS-TE inh | FXN GAA850 act | GAA30 FXN cntr | GAA850 confirm
COc1cc(CNc2ccc3[nH]c(=O)[nH]c3c2)ccc1OCc1ccccc1F | -1.3 | -3.0 | 0.3 | 7.7* | 33.4* | 19.7*
CC(C)COc1ccc(C(=O)OCC(=O)NCc2cccs2)cc1 | -0.1 | 0.9 | 0.8 | -1.6 | x | x
O=C(Nc1ccc(N2CCOCC2)c(Cl)c1)c1ccc([N+](=O)[O-])o1 | -0.4 | 3.4 | 7.7 | 11.2* | 117.6* | 56.0*
Nn1nnc2ccccc21 | -0.3 | -1.7 | -4.3 | 19.9* | 46.4* | 15.8*
Cc1cc(NC(=O)Cn2nnc3sc4c(c3c2=O)CCC(C(C)(C)C)C4)no1 (stereo unspecified) | 0.2 | 0.0 | 15.2 | 1.8 | x | x
C=CCOc1ccc2c(c1)C(=NO)c1cc(OCC=C)ccc1-2 | -0.9 | -3.9 | -45.1 | 8.0* | 32.3* | 19.5*
Cc1ccc(N2C(=O)c3cccc4cccc(c34)C2=O)cc1 | -0.7 | 1.0 | -3.4 | 2.0 | x | x
CCCC(CC)Sc1nc2c([nH]1)c(=S)n(C)c(=O)n2C (stereo unspecified) | 1.8 | -1.6 | 2.6 | 15.0* | 17.3 | 13.8*
COc1cc(OC)cc(C(=O)Oc2c(CN3CCOCC3)cc(Cl)c3cccnc23)c1 | 0.6 | -1.8 | 5.8 | 1.3 | x | x
Nc1nnnn1CC(=O)N/N=C/C=C/c1ccccc1 | -0.7 | -1.8 | -1.9 | 1.7 | x | x
Cc1cc(C)cc(-n2c(SC(C)C(=O)NCc3ccc4c(c3)OCO4)nc3ccccc3c2=O)c1 (stereo unspecified) | 0.3 | -5.1 | 18.6 | 8.7* | 23.9* | 8.2*
Cc1cccc(/C=N/NC(=O)c2cccc([N+](=O)[O-])c2)n1 | 0.4 | 2.5 | 4.7 | 12.2* | -39.1 | 11.4*
Cc1cn([C@H]2C[C@H](O)[C@@H](/C=C/C(=O)NCCc3ccc(S(N)(=O)=O)cc3)O2)c(=O)[nH]c1=O | -0.1 | -4.1 | 1.2 | x | x | x
CCOC(=O)c1ccc(NC(=O)c2ccccc2)cc1 | 0.1 | 4.6 | -1.3 | 8.0* | 78.6* | 33.0*
CCCCCn1c(CN2CCN(c3cccc(Cl)c3)CC2)nc2c1c(=O)[nH]c(=O)n2C | -0.1 | -1.9 | 35.9 | 8.5* | -19.5 | 2.2
O=S1(=O)CCOC[C@H](CC2CCCCC2)N1Cc1ccccc1Br | 0.9 | -1.9 | 20.1 | -1.7 | x | x
CCS(=O)(=O)c1nc(S(=O)(=O)c2ccc(C)cc2)c(N2CCOCC2)s1 | -0.2 | -2.1 | 2.6 | -0.1 | x | x
CCCCCNC(=O)Cc1cc(=O)[nH]c(=O)[nH]1 | 0.3 | -0.1 | -5.7 | 0.5 | x | x
COc1cccc2sc(N(CCN(C)C)C(=O)/C=C/c3cccs3)nc12 | -96.0 | 6.0 | 0.0 | -0.4 | x | x
CCCCNC(=O)Nc1cc(C(=O)OC)ccc1C | 0.3 | 0.1 | -5.6 | -2.4 | x | x
Cc1ccc(Nc2ncccc2C(N)=O)cc1[N+](=O)[O-] | -0.4 | 6.9 | 5.1 | 10.4* | 100.1* | 27.0*
CCOc1ccc2nc(SCC(=O)c3cccs3)sc2c1 | -0.4 | 6.6 | 20.9 | 8.6* | 102.1* | 29.3*
Cc1no[n+]([O-])c1COc1ccc(/C=N/n2nnnc2N)cc1 | 0.2 | -1.1 | 1.1 | 0.6 | x | x
